Reference: PMC8384837, “Expanding the binding specificity for RNA recognition by a PUF domain”
Numbering of substitutions follows the chain as printed.

What was measured:
Experiment in all cases: yeast three-hybrid, YBZ-1, SC-Leu-His + 0.5 mM 3-AT, 4 days
Details in all cases: tags: N-Gal4 AD-HA kept; label: inside an RPR1-promoter hybrid RNA with tandem MS2 sites; ssRNA
PUM1 PUF domain R5-DWA = PUM1 PUF domain R5-DWA (Homo sapiens, UniProt Q14671 828-1176, C1007D;R1008W;Q1011A)
Procedure, shortened: (§1)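 A centromeric plasmid in strain YBZ-1 co-expressed Pumilio-1 PUF domain libraries, randomized at the three base-contacting residues of each repeat, with matching RNA elements; the strain carries a LexA–MS2 coat fusion and a HIS3 reporter. After four days on SC-Leu (input) or SC-Leu-His + 0.5 mM 3-AT (selection), the repeat regions were PCR-amplified and Illumina-sequenced. The interaction score is the log change in variant frequency from input to selection, using log2 and a pseudocount of 1 where absent.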

PUM1 PUF domain R5-GHA = PUM1 PUF domain R5-GHA (Homo sapiens, UniProt Q14671 828-1176, C1007G;R1008H;Q1011A)
Procedure, shortened: as §1

PUM1 PUF domain R5-RDK = PUM1 PUF domain R5-RDK (Homo sapiens, UniProt Q14671 828-1176, C1007R;R1008D;Q1011K)
Procedure, shortened: as §1

PUM1 PUF domain R4-VNT = PUM1 PUF domain R4-VNT (Homo sapiens, UniProt Q14671 828-1176, N971V;H972N;Q975T)
Chain of PUM1 PUF domain R4-VNT (Q14671 828-1176 N971V/H972N/Q975T): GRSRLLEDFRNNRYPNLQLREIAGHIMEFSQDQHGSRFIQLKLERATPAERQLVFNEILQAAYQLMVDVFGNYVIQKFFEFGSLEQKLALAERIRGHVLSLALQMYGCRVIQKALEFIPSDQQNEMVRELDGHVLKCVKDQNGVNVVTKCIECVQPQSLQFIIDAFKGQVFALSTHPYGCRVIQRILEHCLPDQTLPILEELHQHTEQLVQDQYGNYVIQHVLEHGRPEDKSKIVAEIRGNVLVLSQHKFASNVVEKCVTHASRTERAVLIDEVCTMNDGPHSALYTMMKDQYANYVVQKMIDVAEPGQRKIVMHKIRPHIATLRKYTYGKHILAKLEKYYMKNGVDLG
Procedure, shortened: as §1

PUM1 PUF domain R2-EWS = PUM1 PUF domain R2-EWS (Homo sapiens, UniProt Q14671 828-1176, N899E;Y900W;Q903S)
Procedure, shortened: as §1

PUM1 PUF domain R4-VYG = PUM1 PUF domain R4-VYG (Homo sapiens, UniProt Q14671 828-1176, N971V;H972Y;Q975G)
Procedure, shortened: as §1

PUM1 PUF domain R1-NWG = PUM1 PUF domain R1-NWG (Homo sapiens, UniProt Q14671 828-1176, S863N;R864W;Q867G)
Procedure, shortened: as §1

PUM1 PUF domain R8-KKT = PUM1 PUF domain R8-KKT (Homo sapiens, UniProt Q14671 828-1176, N1122K;Y1123K;Q1126T)
Procedure, shortened: as §1

PUM1 PUF domain R3-LFS = PUM1 PUF domain R3-LFS (Homo sapiens, UniProt Q14671 828-1176, C935L;R936F;Q939S)
Procedure, shortened: as §1

PUM1 PUF domain R5-EFD = PUM1 PUF domain R5-EFD (Homo sapiens, UniProt Q14671 828-1176, C1007E;R1008F;Q1011D)
Procedure, shortened: as §1

PUM1 PUF domain R5-CHQ = PUM1 PUF domain R5-CHQ (Homo sapiens, UniProt Q14671 828-1176, R1008H)
Procedure, shortened: as §1

PUM1 PUF domain R6-MYG = target: T1, PUM1 PUF domain R6-MYG (Homo sapiens, UniProt Q14671 828-1176, N1043M;Q1047G)
T1 sequence: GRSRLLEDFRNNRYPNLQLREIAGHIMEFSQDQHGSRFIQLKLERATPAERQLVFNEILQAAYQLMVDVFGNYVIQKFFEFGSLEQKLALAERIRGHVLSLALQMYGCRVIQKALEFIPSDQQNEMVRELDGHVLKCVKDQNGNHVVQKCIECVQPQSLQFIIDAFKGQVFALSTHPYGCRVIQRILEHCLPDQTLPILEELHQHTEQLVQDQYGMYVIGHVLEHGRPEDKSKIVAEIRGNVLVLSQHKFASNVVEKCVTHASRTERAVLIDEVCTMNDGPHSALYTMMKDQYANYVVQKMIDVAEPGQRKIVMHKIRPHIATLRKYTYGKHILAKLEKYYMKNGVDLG
Procedure, shortened: as §1

PUM1 PUF domain R8-KFR = PUM1 PUF domain R8-KFR (Homo sapiens, UniProt Q14671 828-1176, N1122K;Y1123F;Q1126R)
Procedure, shortened: as §1

PUM1 PUF domain R3-ASY = PUM1 PUF domain R3-ASY (Homo sapiens, UniProt Q14671 828-1176, C935A;R936S;Q939Y)
Procedure, shortened: as §1

PUM1 PUF domain R6-RWS = target: T2, PUM1 PUF domain R6-RWS (Homo sapiens, UniProt Q14671 828-1176, N1043R;Y1044W;Q1047S)
T2 sequence: T1 sequence with M216R, Y217W, G220S
Procedure, shortened: as §1

PUM1 PUF domain R1-CGE = PUM1 PUF domain R1-CGE (Homo sapiens, UniProt Q14671 828-1176, S863C;R864G;Q867E)
Chain of PUM1 PUF domain R1-CGE (Q14671 828-1176 S863C/R864G/Q867E): as the sequence (Q14671 828-1176 N971V/H972N/Q975T) above, with S36C, R37G, Q40E, V144N, N145H, T148Q counted along it
Procedure, shortened: as §1

PUM1 PUF domain R5-RNI = PUM1 PUF domain R5-RNI (Homo sapiens, UniProt Q14671 828-1176, C1007R;R1008N;Q1011I)
Procedure, shortened: as §1

PUM1 PUF domain R7-VTR = PUM1 PUF domain R7-VTR (Homo sapiens, UniProt Q14671 828-1176, S1079V;N1080T;E1083R)
Chain of PUM1 PUF domain R7-VTR (Q14671 828-1176 S1079V/N1080T/E1083R): as the sequence (Q14671 828-1176 N971V/H972N/Q975T) above, with V144N, N145H, T148Q, S252V, N253T, E256R counted along it
Procedure, shortened: as §1

PUM1 PUF domain R7-RVT = PUM1 PUF domain R7-RVT (Homo sapiens, UniProt Q14671 828-1176, S1079R;N1080V;E1083T)
Chain of PUM1 PUF domain R7-RVT (Q14671 828-1176 S1079R/N1080V/E1083T): as the sequence (Q14671 828-1176 N971V/H972N/Q975T) above, with V144N, N145H, T148Q, S252R, N253V, E256T counted along it
Procedure, shortened: as §1

PUM1 PUF domain R7-GCG = PUM1 PUF domain R7-GCG (Homo sapiens, UniProt Q14671 828-1176, S1079G;N1080C;E1083G)
Chain of PUM1 PUF domain R7-GCG (Q14671 828-1176 S1079G/N1080C/E1083G): as the sequence (Q14671 828-1176 N971V/H972N/Q975T) above, with V144N, N145H, T148Q, S252G, N253C, E256G counted along it
Procedure, shortened: as §1

## GGCUAGAACUAGUGGAUCCCCCGGCGCCCGGCGGCUCGAGCCCGGGUAAGUGUGAAUAGUCUGCAUGCCGCCGGGCGCCAUGCCUGCAGGUCGACUCUAGAAAACAUG
PUM1 PUF domain R5-DWA
  binding signal: 4.75 log2 enrichment (interaction score)
PUM1 PUF domain R5-GHA
  binding signal: 3.2 log2 enrichment (interaction score)
PUM1 PUF domain R5-RDK
  binding signal: 4.56 log2 enrichment (interaction score)

## GGCUAGAACUAGUGGAUCCCCCGGCGCCCGGCGGCUCGAGCCCGGGUAAGUGUAUAUAGUCUGCAUGCCGCCGGGCGCCAUGCCUGCAGGUCGACUCUAGAAAACAUG
PUM1 PUF domain R4-VNT
  binding signal: 2.54 log2 enrichment (interaction score)

## GGCUAGAACUAGUGGAUCCCCCGGCGCCCGGCGGCUCGAGCCCGGGUAAGUGUAAAAAGUCUGCAUGCCGCCGGGCGCCAUGCCUGCAGGUCGACUCUAGAAAACAUG
PUM1 PUF domain R2-EWS
  binding signal: 6.34 log2 enrichment (interaction score)

## GGCUAGAACUAGUGGAUCCCCCGGCGCCCGGCGGCUCGAGCCCGGGUAAGUGUACAUAGUCUGCAUGCCGCCGGGCGCCAUGCCUGCAGGUCGACUCUAGAAAACAUG
PUM1 PUF domain R4-VNT
  binding signal: 0.69 log2 enrichment (interaction score)

## GGCUAGAACUAGUGGAUCCCCCGGCGCCCGGCGGCUCGAGCCCGGGUAAGUGUAGAUAGUCUGCAUGCCGCCGGGCGCCAUGCCUGCAGGUCGACUCUAGAAAACAUG
PUM1 PUF domain R4-VYG
  binding signal: 5.26 log2 enrichment (interaction score)

## GGCUAGAACUAGUGGAUCCCCCGGCGCCCGGCGGCUCGAGCCCGGGUAAGUGUAAAUUGUCUGCAUGCCGCCGGGCGCCAUGCCUGCAGGUCGACUCUAGAAAACAUG
PUM1 PUF domain R1-NWG
  binding signal: 5.42 log2 enrichment (interaction score)

## GGCUAGAACUAGUGGAUCCCCCGGCGCCCGGCGGCUCGAGCCCGGGUAAGUGUUAAUAGUCUGCAUGCCGCCGGGCGCCAUGCCUGCAGGUCGACUCUAGAAAACAUG
PUM1 PUF domain R5-DWA
  binding signal: 5.07 log2 enrichment (interaction score)
PUM1 PUF domain R5-GHA
  binding signal: 2.33 log2 enrichment (interaction score)

## GGCUAGAACUAGUGGAUCCCCCGGCGCCCGGCGGCUCGAGCCCGGGUAAGCGUAAAUAGUCUGCAUGCCGCCGGGCGCCAUGCCUGCAGGUCGACUCUAGAAAACAUG
PUM1 PUF domain R8-KKT
  binding signal: 3.48 log2 enrichment (interaction score)

## GGCUAGAACUAGUGGAUCCCCCGGCGCCCGGCGGCUCGAGCCCGGGUAAGUGUAAUUAGUCUGCAUGCCGCCGGGCGCCAUGCCUGCAGGUCGACUCUAGAAAACAUG
PUM1 PUF domain R3-LFS
  binding signal: 4.38 log2 enrichment (interaction score)

## GGCUAGAACUAGUGGAUCCCCCGGCGCCCGGCGGCUCGAGCCCGGGUAAGUGUAAAUAGUCUGCAUGCCGCCGGGCGCCAUGCCUGCAGGUCGACUCUAGAAAACAUG
PUM1 PUF domain R5-EFD
  binding signal: 4.36 log2 enrichment (interaction score)
PUM1 PUF domain R5-DWA
  binding signal: 1.76 log2 enrichment (interaction score)
PUM1 PUF domain R5-GHA
  binding signal: 3.68 log2 enrichment (interaction score)
PUM1 PUF domain R5-CHQ
  binding signal: 2.46 log2 enrichment (interaction score)
PUM1 PUF domain R6-MYG
  binding signal: 4.1 log2 enrichment (interaction score)
PUM1 PUF domain R8-KFR
  binding signal: 6.77 log2 enrichment (interaction score)
PUM1 PUF domain R3-ASY
  binding signal: 2.58 log2 enrichment (interaction score)
PUM1 PUF domain R3-LFS
  binding signal: 3.98 log2 enrichment (interaction score)
PUM1 PUF domain R6-RWS
  binding signal: 6.05 log2 enrichment (interaction score)

## GGCUAGAACUAGUGGAUCCCCCGGCGCCCGGCGGCUCGAGCCCGGGUAAGUGUAAAUGGUCUGCAUGCCGCCGGGCGCCAUGCCUGCAGGUCGACUCUAGAAAACAUG
PUM1 PUF domain R1-CGE
  binding signal: 3.82 log2 enrichment (interaction score)

## GGCUAGAACUAGUGGAUCCCCCGGCGCCCGGCGGCUCGAGCCCGGGUAAGUGUCAAUAGUCUGCAUGCCGCCGGGCGCCAUGCCUGCAGGUCGACUCUAGAAAACAUG
PUM1 PUF domain R5-DWA
  binding signal: 2.25 log2 enrichment (interaction score)
PUM1 PUF domain R5-RNI
  binding signal: 3.78 log2 enrichment (interaction score)

## GGCUAGAACUAGUGGAUCCCCCGGCGCCCGGCGGCUCGAGCCCGGGUAAGUGUAAGUAGUCUGCAUGCCGCCGGGCGCCAUGCCUGCAGGUCGACUCUAGAAAACAUG
PUM1 PUF domain R3-LFS
  binding signal: 6.56 log2 enrichment (interaction score)

## GGCUAGAACUAGUGGAUCCCCCGGCGCCCGGCGGCUCGAGCCCGGGUAAGUUUAAAUAGUCUGCAUGCCGCCGGGCGCCAUGCCUGCAGGUCGACUCUAGAAAACAUG
PUM1 PUF domain R7-VTR
  binding signal: 3.74 log2 enrichment (interaction score)
PUM1 PUF domain R7-RVT
  binding signal: 2.57 log2 enrichment (interaction score)
PUM1 PUF domain R7-GCG
  binding signal: 3.64 log2 enrichment (interaction score)

## GGCUAGAACUAGUGGAUCCCCCGGCGCCCGGCGGCUCGAGCCCGGGUAAGUGUAAAGAGUCUGCAUGCCGCCGGGCGCCAUGCCUGCAGGUCGACUCUAGAAAACAUG
PUM1 PUF domain R2-EWS
  binding signal: 4.8 log2 enrichment (interaction score)
